# Assay results published in PubChem BioAssay (NCI).
# Compounds without any hit were thinned out: in the full panel of roughly 83,000, 20% have a hit.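 Values shown are percent growth following 48 h exposure of cells in 96-well plates to a single concentration of compound; below 10 was considered active.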 A number with no mark means an inactive call. Active and inactive are the calls of the source.
# Columns and labels:
# Experiment in all cases: NCI-60 one-dose screen, 48 h (100 = growth as untreated, 0 = no growth, -100 = all killed)
# Conditions in all cases: 10 µM unless noted
# NCI-H23 lung = system: NCI-H23 lung
# NCI-H226 lung = system: NCI-H226 lung
# NCI-H322M lung = system: NCI-H322M lung
# HOP-62 NSCLC = system: HOP-62 NSCLC
# NCI-H460 lung = system: NCI-H460 lung
# HOP-92 NSCLC = system: HOP-92 NSCLC
# NCI-H522 lung = system: NCI-H522 lung
# A549/ATCC NSCLC = system: A549/ATCC NSCLC
# 786-0 renal = system: 786-0 renal
# COLO 205 colon = system: COLO 205 colon
# DU-145 prostate = system: DU-145 prostate
# K-562 leukemia = system: K-562 leukemia
# MALME-3M melanoma = system: MALME-3M melanoma
# RXF 393 renal = system: RXF 393 renal
# SF-268 CNS = system: SF-268 CNS
# SF-295 CNS = system: SF-295 CNS
# SF-539 CNS = system: SF-539 CNS
# UACC-257 melanoma = system: UACC-257 melanoma
# M14 melanoma = system: M14 melanoma
# MDA-MB-231 breast = system: MDA-MB-231 breast
Structure (SMILES),growth (NCI-H23 lung),growth (NCI-H226 lung),growth (NCI-H322M lung),growth (HOP-62 NSCLC),growth (NCI-H460 lung),growth (HOP-92 NSCLC),growth (NCI-H522 lung),growth (A549/ATCC NSCLC),growth (786-0 renal),growth (COLO 205 colon),growth (DU-145 prostate),growth (K-562 leukemia),growth (MALME-3M melanoma),growth (RXF 393 renal),growth (SF-268 CNS),growth (SF-295 CNS),growth (SF-539 CNS),growth (UACC-257 melanoma),growth (M14 melanoma),growth (MDA-MB-231 breast)
O=C(/C=C/c1ccc(-c2ccccc2)cc1)c1nc2ccccc2n1Cc1ccc(Br)cc1,24.7%,24.3%,72.4%,56.4%,16.8%,40.1%,71%,64.7%,39.3%,76.7%,80.5%,36%,44%,35.3%,62.9%,21.9%,17.7%,67.4%,74%,
NS(=O)(=O)c1ccc(-n2cc(-c3cccc(NC(=O)c4cc(Cl)cc(Cl)c4)c3)nn2)cc1,41.2%,105%,68.8%,51.2%,43.7%,98.4%,75.5%,27.1%,79.9%,76.4%,74.6%,,77.6%,87.9%,43.1%,75.6%,70.1%,83.2%,52.4%,54.1%
O=C(/C=C/c1cccc(OCc2ccccc2)c1)c1nc2ccccc2[nH]1,63.7%,1.49% (active),92.3%,50.5%,63%,22.7%,72.8%,39.1%,-60.7% (active),-31.7% (active),55.9%,-8.72% (active),90.9%,20.4%,62.3%,69.9%,-56.5% (active),70.1%,1.55% (active),
CSc1ccccc1NC(=O)c1ccc2nn(/C(C#N)=C/c3ccccn3)nc2c1,-83.9% (active),-96.8% (active),25.3%,0.554% (active),-36.9% (active),-23.8% (active),-92.7% (active),0.0722% (active),-96.5% (active),-84% (active),-99.5% (active),-10.1% (active),-89% (active),-95.8% (active),14.6%,-21.9% (active),-93.1% (active),-91% (active),-88.1% (active),
O=C(/C=C/c1cccc(OCc2ccc(F)cc2)c1)c1nc2ccccc2[nH]1,73%,42.2%,114%,71.1%,76.8%,27.5%,63.5%,49.5%,-46.1% (active),13.8%,70.3%,-14.6% (active),95.8%,57.7%,95.1%,74.2%,44.7%,76.1%,13.8%,
Cc1ccc2c(N)c(C(=O)Nc3ccc(OC(F)(F)F)cc3)sc2n1,47.6%,47%,82.5%,68.4%,77.8%,59.1%,66.7%,75.7%,97.5%,92.4%,82.1%,9.66% (active),75.3%,86.3%,98.9%,42.9%,36.5%,70%,82.9%,
CN1CCN(c2ccc3c(c2)nc(NNC(=O)c2ncccn2)c2cccn23)CC1,4.51% (active),-22.8% (active),-7.59% (active),-19.7% (active),3.42% (active),-14.8% (active),-7.36% (active),12.5%,-96.8% (active),-85.7% (active),1.57% (active),,-41.8% (active),-53.6% (active),-15.7% (active),-90% (active),-83% (active),17.8%,-53.5% (active),-45.8% (active)
COc1cc(-c2ccc(/C=N/NC(=O)c3[nH]c4ccc(Br)cc4c3-c3ccccc3)o2)cc(OC)c1OC,53.9%,49.6%,81.2%,62.6%,62.8%,61.7%,82.8%,71.6%,67.2%,94.7%,81.1%,85.6%,95.4%,88.7%,59%,56.6%,-13.1% (active),92.1%,74.9%,
COc1ccccc1/C=C/C(=O)c1ccc(OC)c(S(N)(=O)=O)c1,23.2%,39.8%,30.5%,13.5%,5.83% (active),48.6%,-9.78% (active),5.93% (active),24%,1.12% (active),26.4%,,50%,-0.859% (active),21%,21.8%,-4.72% (active),59.6%,8.83% (active),7.39% (active)
COc1cc(/C=C/C(=O)c2nnn(-c3ccc(Cl)cc3)c2C)cc(OC)c1OC,26.9%,40%,63.1%,37.2%,14.2%,38.7%,28%,34.9%,65.8%,41.5%,17.3%,3.43% (active),49%,49.7%,38.8%,51.8%,52%,35.3%,30.4%,
COc1ccc(C(=O)/C=C/c2cccc(Br)c2)cc1S(N)(=O)=O,-66.3% (active),17.4%,3.22% (active),-86.8% (active),2.36% (active),-9.79% (active),-79% (active),-86.2% (active),-98.3% (active),-92.6% (active),-37% (active),,-33.5% (active),-80.3% (active),-39.4% (active),-81.2% (active),-95.7% (active),-80% (active),-93% (active),-65.5% (active)
C=C1CC[C@@H]2[C@]3(C)COC(c4cn[nH]c4-c4ccc(C)cc4)O[C@@H]3CC[C@@]2(C)[C@@H]1C/C=C1/C(=O)OCC1O (some centres undefined),-8.25% (active),-65.3% (active),79.9%,27.4%,67%,-9.12% (active),-58.4% (active),41.5%,-64% (active),12.8%,37.2%,2.59% (active),-52.6% (active),-31.7% (active),54.2%,49.5%,-88.1% (active),-0.178% (active),-42.2% (active),
COc1ccc(C(=O)/C=C/c2cccnc2)cc1S(N)(=O)=O,22.3%,77.3%,52%,27.5%,19.9%,56.5%,-67.8% (active),42.7%,50.4%,23.9%,22%,,77.5%,54.1%,44.4%,38.9%,3.62% (active),72.1%,66.2%,60.5%
O=C1N/C(=N\c2nccs2)S/C1=C\C=C/c1ccccc1,55.8%,81.5%,30.4%,43%,26.4%,64%,19.8%,-81.1% (active),31%,33.2%,49.1%,,42.6%,88.6%,39.2%,21.9%,13%,8.23% (active),-21% (active),51.6%
O=C(N/N=C/c1ccc(-c2ccc(O)cc2)o1)c1[nH]c2ccc(Br)cc2c1-c1ccccc1,5.82% (active),10.6%,17.4%,-11.3% (active),-11.3% (active),-40.7% (active),-45.9% (active),11.2%,-16.7% (active),-54.5% (active),0.567% (active),1.64% (active),-26.8% (active),-10% (active),12.7%,-68.7% (active),-59.2% (active),27.4%,18.1%,
COc1cc(CNC(=O)/C=C/c2ccc3c(c2)OCO3)ccc1OCc1cn(-c2cccc(C(F)(F)F)c2)nn1,1.63% (active),-44.8% (active),26.4%,1.47% (active),29.2%,-37.5% (active),27%,-3.39% (active),-44.7% (active),25.3%,30%,24.7%,-11.9% (active),-28.9% (active),39%,-20.7% (active),-81.2% (active),18.1%,4.8% (active),
